Assay outcomes deposited in PubChem by The Scripps Research Institute Molecular Screening Center.
An excerpt weighted towards active compounds, which were near 1.3% of everything screened.
PKA-R2B act = activators of PKA-R2B holoenzyme, primary screen, biochemical, fluorescence polarization, Cy5-IP20, human; hit rate 0.079% among 340,000; cAMP-dependent protein kinase catalytic subunit beta (Homo sapiens) + cAMP-dependent …; PKA-R2B holoenzyme dissociation; R2B truncated from residue 108, S112A mutant; 0% DMSO only, 100% 113 µM cGMP; activation, % at 11.4 µM; AID 504700, 2011;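 active = activation above a cutoff set at the mean over all compounds plus 3 SD, cut at about 18% in these data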;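 also: higher means more holoenzyme dissociation and a rise in polarization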
IDE cell activ = human IDE activators in live cells, primary screen, fluorescence polarization, HEK cells, FAbeta-B substrate; hit rate 0.073% among 340,000; activation, % at 5.96 µM; FAbeta-B cleavage; 0% vehicle, 100% cell-free pure enzyme wells;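 active = activation above the mean of all tested compounds plus 3 SD, set per screening campaign, cut at about 17% in these data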
Rin1 Abl inh = inhibitors of Rin1-Abl protein binding, primary screen, biochemical, TR-FRET. inhibition, % at 7.35 µM. hit rate 0.4% among 360,000. AID 588664, 2011; in the data active = inhibition above about 5%, passing the limit was not always enough
PKA-R1A activ = activators of PKA-R1A holoenzyme, primary screen, biochemical, fluorescence polarization, Cy5-IP20, bovine R1A, mouse PKAc | cAMP-dependent protein kinase type I-alpha regulatory subunit (Bos taurus) + … | AID 504707, 2011 | PKA-R1A dissociation; scaled: DMSO 0%, 113 µM cGMP 100% | activation, % at 11.4 µM | hit rate 0.083% among 340,000;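 active = percent activation above the mean of all tested compounds plus 3 SD, cut at about 19% in these data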;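 also: higher means more PKAc released from R1A so a rise in polarization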
E coli Lon inh = inhibitors of E. coli Lon protease, primary screen, biochemical, fluorescence polarization. P0A9M0. purified E. coli Lon protease. inhibition, % at 7.94 µM. hit rate 0.42% among 360,000; in the data active = inhibition above about 13%, passing the limit was not always enough
Target sequence (P0A9M0 whole entry, looked up): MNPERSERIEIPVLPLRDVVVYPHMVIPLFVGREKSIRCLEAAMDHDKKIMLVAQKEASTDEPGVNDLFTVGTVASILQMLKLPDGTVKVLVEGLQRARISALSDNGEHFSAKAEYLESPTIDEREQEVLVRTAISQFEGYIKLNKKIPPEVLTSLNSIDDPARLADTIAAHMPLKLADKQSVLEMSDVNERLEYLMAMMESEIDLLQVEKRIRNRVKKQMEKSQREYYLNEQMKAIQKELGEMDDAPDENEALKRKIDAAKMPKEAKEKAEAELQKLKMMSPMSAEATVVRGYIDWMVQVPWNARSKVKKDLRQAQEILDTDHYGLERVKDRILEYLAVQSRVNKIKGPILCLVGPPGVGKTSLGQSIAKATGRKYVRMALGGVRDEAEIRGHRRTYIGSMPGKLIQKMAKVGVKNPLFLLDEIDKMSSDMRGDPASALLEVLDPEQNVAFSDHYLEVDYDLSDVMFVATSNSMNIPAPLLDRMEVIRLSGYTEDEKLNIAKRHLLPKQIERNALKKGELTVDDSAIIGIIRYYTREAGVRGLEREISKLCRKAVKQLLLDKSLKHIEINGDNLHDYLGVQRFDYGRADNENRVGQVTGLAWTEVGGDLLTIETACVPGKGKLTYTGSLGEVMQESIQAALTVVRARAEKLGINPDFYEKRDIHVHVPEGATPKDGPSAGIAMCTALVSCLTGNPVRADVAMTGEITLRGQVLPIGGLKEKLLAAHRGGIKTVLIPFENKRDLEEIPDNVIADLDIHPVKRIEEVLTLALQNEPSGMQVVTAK
IDE inh = human IDE inhibitors in live cells, primary screen, fluorescence polarization, HEK cells, FAbetaB substrate; FAbetaB cleavage; inhibition, % at 5.59 µM; Insulin-degrading enzyme (Homo sapiens), P14735; hit rate 0.41% among 320,000; AID 434962, 2010;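 active = percent inhibition above the average of all tested compounds plus 3 SD, set per screening campaign, cut at about 16% in these data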;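 also: IDE supplied by intact live HEK cells; FP after avidin binding of uncleaved biotin substrate so inhibition keeps polarization high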
Rin1-Abl confirm = Rin1-Abl binding inhibitor retest, confirmation, biochemical, TR-FRET. AID 602124, 2011. inhibition, % at 7.35 µM. purified proteins. hit rate 49% among 1,300. shares compounds with Rin1 Abl inh
GFP quencher = GFP fluorescence inhibitors and quenchers, artefact control for Rin1-Abl interaction inhibitor project, biochemical; inhibition, % at 6.75 µM; inhibitors/quenchers counterscreen; shares compounds with Rin1 Abl inh; hit rate 8.5% among 1,300;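 also: ABL1-eGFP fusion protein alone without its partner RIN1-SBP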
GFP quench dose = GFP fluorescence inhibitors and quenchers, dose response, artefact control for Rin1-Abl interaction inhibitor project, biochemical. shares compounds with Rin1 Abl inh. GFP fluorescence interference/quenching counterscreen. IC50, µM. 230 tested, under 10 active. AID 602182, 2012; call rule not given here;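 also: ABL1-eGFP fusion protein alone without its RIN1 binding partner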
Large screens that a line does not name were inactive (follow-up assays come after a bar, where shown). Rule as the data show it, unless noted: active = inhibition above about 6.5%; inactive = the rest.

O=C1CC2(CCCCC2)CC(=O)N1CCc1ccccc1	none (no result: IDE inh)
CC(=O)OCC(=O)C12OC(C)(C)OC1CC1C3CC=C4CC(O)CCC4(C)C3CCC12C (stereo unspecified)	Rin1 Abl inh 11.5 (no result: IDE inh) | Rin1-Abl confirm inactive | GFP quencher inactive
Cn1c(=O)c2c(nc(SCCCC#N)n2Cc2c(F)cccc2Cl)n(C)c1=O	Rin1 Abl inh 7.2 | Rin1-Abl confirm 9.2 | GFP quencher inactive
COCCCn1c(SCC(=O)OC2CCCCC2)nnc1-c1ccco1	none
COc1ccc(-c2nn(-c3ccccc3)cc2/C=C2/SC(=S)N(Cc3ccco3)C2=O)c(C)c1	none
CCSc1nc(N2CCOCC2)c2c(c1C#N)CC(C)(C)N(C)C2	none
CC1(C)Cc2c(c(-c3ccccc3)[nH]c(=O)c2C#N)CS1	none
O=C(CN1C(=O)C2C3C=CC(C3)C2C1=O)Nc1nncs1 (stereo unspecified)	none
NC(=O)C1CCN(CC(=O)Nc2ccccc2Sc2ccc(Cl)cc2)CC1	none
COc1ccc(NC(=O)CSc2c3c(nc4ccccc24)CCCC3)c(OC)c1	none
Cc1ccc(C(=O)Nc2ccc(O)cc2C(=O)O)cc1C	Rin1 Abl inh 26.7 | Rin1-Abl confirm 15.8 | GFP quencher inactive
NS(=O)(=O)c1ccc(NC(=O)CSc2nnc(COc3ccccc3Cl)n2C2CC2)cc1	none
CCCCCCCC[n+]1c(C)n(-c2ccccc2)c2ccc(NC(C)=O)cc21	Rin1 Abl inh 5.0 | Rin1-Abl confirm 6.7 | GFP quencher inactive
Cn1c(=O)c2ccccc2n(CC(=O)NC2CCCC2)c1=O	none
CNC(=O)C[C@H]1C(=O)N(Cc2ccccc2)C[C@@H]1Cc1ccccc1	Rin1 Abl inh 8.2 (no result: IDE cell activ, IDE inh) | Rin1-Abl confirm inactive | GFP quencher inactive
COc1ccc(CCCc2nnc(SCC(=O)Nc3ccccc3F)o2)cc1	none
CCOC(=O)CCCCC(=O)c1[nH]c(=O)[nH]c1CSCCO	Rin1 Abl inh 78.4 | Rin1-Abl confirm 82.0 | GFP quencher inactive | GFP quench dose inactive
S=C(Nc1cccnc1)N1CCCCC1	none
Nc1nc(NCCOCCO)nc(NC2CCCCC2)c1[N+](=O)[O-]	none
Cc1ccc(NC(=S)NC(=O)c2ccc(F)cc2)cc1S(=O)(=O)Nc1ccccc1Cl	none
CCOC(=O)CCCCC(=O)c1[nH]c(=O)[nH]c1Cn1cnc2ccccc21	Rin1 Abl inh 71.5 | Rin1-Abl confirm 79.1 | GFP quencher inactive | GFP quench dose inactive
Cc1cc(C)c(S(=O)(=O)NCCSCc2ccco2)c(C)c1	Rin1 Abl inh 8.5 | Rin1-Abl confirm inactive | GFP quencher inactive
O=C(NC(=O)c1ccccc1)C1=C(N2CCCC2)COC1=O	none
CCCCOc1ccc(C(=O)N=c2sccn2C)cc1OC	Rin1 Abl inh 19.9 | Rin1-Abl confirm 12.4 | GFP quencher inactive
CCc1nc2c(OCC(=O)C(C)(C)C)cccn2c1N(C)C(=O)c1cccs1	none (no result: PKA-R2B act, IDE cell activ, PKA-R1A activ, IDE inh)
Cc1ccc2cc3cc(C(=O)NCCN4CCOCC4)oc3nc2c1	none
O=C(CN1C(=O)S/C(=C\c2ccccn2)C1=O)Nc1ccccc1	none (no result: IDE inh)
Cc1cccc(N2C(=O)C(CC(=O)Nc3cccc(F)c3)N(CCc3ccncc3)C2=O)c1 (stereo unspecified)	Rin1 Abl inh 5.3 | Rin1-Abl confirm inactive | GFP quencher inactive
CCOC(=O)CCCCC(=O)c1[nH]c(=O)[nH]c1CSc1nc(-c2ccccc2)c(C#N)c(=O)[nH]1	Rin1 Abl inh 61.0 | Rin1-Abl confirm 75.5 | GFP quencher inactive | GFP quench dose inactive
CCC1CCCCN1CCCNC(=O)c1ccc2c(c1)c(C)c(C)n2CC (stereo unspecified)	Rin1 Abl inh 14.8 | Rin1-Abl confirm inactive | GFP quencher inactive
CCCCc1nnc(SCC(=O)Nc2nccs2)n1C	none
Cc1cc(=O)n2nc(N3CCCC(C(=O)N4CCc5ccccc54)C3)sc2n1 (stereo unspecified)	Rin1 Abl inh 12.7 | Rin1-Abl confirm 16.6 | GFP quencher inactive
CCCCn1nnc(NC(=O)c2cc3ccccc3o2)n1	none
O=C(c1ccc(Cl)c(Cl)c1)N1CCC(=O)N(C(COCc2cccc(C(F)(F)F)c2)Cc2ccccc2)CC1 (stereo unspecified)	Rin1 Abl inh 23.4 | Rin1-Abl confirm 23.9 | GFP quencher inactive
NC(=O)C1CCN(CC(=O)Nc2ccccc2Sc2ccccc2)CC1	Rin1 Abl inh 7.3 | Rin1-Abl confirm 11.2 | GFP quencher inactive
COc1cccc(C(=O)OCC(=O)N2CCc3ccccc3C2)c1OC	none (no result: PKA-R2B act, IDE cell activ, PKA-R1A activ)
Cc1ccc(C(=O)Nc2ccc(O)cc2C(=O)O)cc1	Rin1 Abl inh 11.1 | Rin1-Abl confirm 12.7 | GFP quencher inactive
COC(C(=O)Nc1ccnn1C1CCN(C(=O)c2cccc(F)c2)CC1)c1ccccc1 (stereo unspecified)	none
O=C(CN1C(=O)NC2(CCCC2)C1=O)OCCOc1cccc(Cl)c1	none
CC(=O)Nc1cc(OC(C)=O)c2nonc2c1OC(C)=O	Rin1 Abl inh 16.0 | Rin1-Abl confirm inactive | GFP quencher inactive
CCc1nc2nc(C)c(NS(=O)(=O)c3ccc(CC(C)C)cc3)c(=O)n2[nH]1	Rin1 Abl inh 8.2 | Rin1-Abl confirm inactive | GFP quencher inactive
O=C(CC1CCCCC1)N=C1SC2CS(=O)(=O)CC2N1c1ccccc1 (stereo unspecified)	none
CCOC(=O)Nc1nnc(Cc2ccc(Cl)c(Cl)c2)s1	Rin1 Abl inh 9.3 | Rin1-Abl confirm inactive | GFP quencher inactive
